Results: the antibiotic and cytotoxicity screens of Wong et al. (2023)
Among all 39,000 compounds or so, about 3,300 (8.5%) were called active. What follows is part of a selection rich in actives, with near analogues and random picks from the rest.

The molecules below were run on HepG2 (assay: cytotoxicity call (relative viability < 0.9)). Conditions: 10 µM.
For `COc1ccc(CN(C)C[C@@H]2OCCCC[C@@H](C)Oc3ccc(NS(=O)(=O)c4ccc(Cl)cc4)cc3C(=O)N([C@H](C)CO)C[C@@H]2C)cc1`, the cytotoxicity call was “inactive”.
`Cc1cc(C)c(S(=O)(=O)N2CCO[C@@H]2CNC(=O)C(=O)NCCCN2CCCC2=O)c(C)c1` was tested, and the cytotoxicity call was “inactive”.
In the case of `Cc1noc(C)c1NC(=O)Nc1ccc2c(c1)CC(=O)N([C@@H](C)CO)C[C@H](C)[C@@H](CN(C)S(=O)(=O)c1cccs1)O2`, the cytotoxicity call is reported as “inactive”.
In the case of `Nc1c2c(nc3ccccc13)CCCC2`, the cytotoxicity call is reported as “inactive”.
`COc1ccc(C#Cc2ccc3c(c2)O[C@@H](CN(C)C(=O)CN2CCOCC2)[C@H](C)CN([C@H](C)CO)S3(=O)=O)cc1` was tested, and the cytotoxicity call was “inactive”.
In the case of `C[C@H]1CCCCO[C@@H](CN(C)CC2CCCCC2)[C@@H](C)CN([C@@H](C)CO)C(=O)c2cc(NS(=O)(=O)c3ccc(F)cc3)ccc2O1`, the cytotoxicity call is reported as “inactive”.
`C[C@@H]1O[C@@H](O[C@H]2[C@H](O[C@H]3[C@H](O)[C@@H](C(=O)O)O[C@@H](O[C@H]4CC[C@]5(C)[C@H]6CC[C@]78OC[C@@]9(CCC(C)(C)C[C@@H]97)[C@H](O)C[C@@]8(C)[C@]6(C)CC[C@H]5C4(C)C)[C@@H]3OC3O[C@H](CO)[C@@H](O)[C@H](O)[C@H]3O)O[C@H](CO)[C@H](O)[C@@H]2O)[C@H](O)[C@H](O)[C@H]1O` (some centres undefined) was tested, and the cytotoxicity call was “active”.
In the case of `COc1ccc(S(=O)(=O)Nc2ccc3c(c2)C(=O)N([C@H](C)CO)C[C@H](C)[C@@H](CN(C)Cc2ccc(C(F)(F)F)cc2)OCCCC[C@@H](C)O3)cc1`, the cytotoxicity call is reported as “inactive”.
For `O=C(C[C@@H]1CC[C@H]2[C@@H](COC[C@@H](O)CN2Cc2ccccc2F)O1)N[C@@H]1CCN(Cc2ccccc2)C1`, the cytotoxicity call was “inactive”.
For `C[C@@H]1CN([C@@H](C)CO)C(=O)c2cc(NS(=O)(=O)c3ccc(Cl)cc3)ccc2O[C@@H](C)CCCCO[C@H]1CN(C)C(=O)c1ccccc1`, the cytotoxicity call was “inactive”.
`C[C@@H]1CCCCO[C@H](CN(C)S(=O)(=O)c2ccccc2)[C@@H](C)CN([C@@H](C)CO)C(=O)c2cc(NC(=O)CCC(F)(F)F)ccc2O1` was tested, and the cytotoxicity call was “inactive”.
In the case of `C[C@@H]1CCCCO[C@H](CN(C)Cc2ccc(C(F)(F)F)cc2)[C@@H](C)CN([C@@H](C)CO)C(=O)c2cc(NC(=O)CCC(F)(F)F)ccc2O1`, the cytotoxicity call is reported as “inactive”.
With `C[C@@H]1CN([C@H](C)CO)C(=O)c2cc(-c3ccncc3)cnc2O[C@@H]1CN(C)S(=O)(=O)c1ccc(F)cc1` the cytotoxicity call was “inactive”.
`C[C@H]1CCCCO[C@H](CN(C)S(=O)(=O)c2ccc(F)cc2)[C@@H](C)CN([C@@H](C)CO)C(=O)c2cc(NC(=O)Nc3ccc(C(F)(F)F)cc3)ccc2O1` was tested, and the cytotoxicity call was “inactive”.
For `C[N+](C)(C)CCCCNC(=O)[C@H]1C[C@H]2C(=O)N[C@@H](CCCC[N+](C)(C)C)C(=O)N2[C@H]1c1ccc(O)cc1`, the cytotoxicity call was “inactive”.
In the case of `C[C@H](CO)N1C[C@H](C)[C@@H](CN(C)C(=O)Nc2ccc3c(c2)OCO3)Oc2ccc(NS(C)(=O)=O)cc2C1=O`, the cytotoxicity call is reported as “inactive”.
`C[C@H](CO)N1C[C@H](C)[C@H](CN(C)C(=O)Nc2cccc(Cl)c2Cl)OCc2ccccc2-c2c(n(C)c3ccccc23)C1=O` was tested, and the cytotoxicity call was “inactive”.
`C[C@@H]1CN([C@@H](C)CO)C(=O)Cc2cc(NC(=O)CCN3CCOCC3)ccc2O[C@@H]1CN(C)CC1CC1` was tested, and the cytotoxicity call was “inactive”.
In the case of `Cc1ccc(-c2cnc3c(c2)C(=O)N([C@H](C)CO)C[C@H](C)[C@@H](CN(C)C(=O)Cc2cccnc2)O3)cc1`, the cytotoxicity call is reported as “inactive”.
For `COc1ccc(cc1)CN1C[C@]2(CN(C2)S(=O)(=O)c2cn(cn2)C)c2c([nH]c3cc(ccc23)OC)[C@H]1CO`, the cytotoxicity call was “inactive”.
`OC[C@H]1O[C@@H](O)[C@@H](O)[C@@H](O)[C@@H]1O` was tested, and the cytotoxicity call was “inactive”.
In the case of `C[C@@H]1CN([C@H](C)CO)C(=O)Cc2cc(NC(=O)CCCCCC(=O)Nc3ccccc3N)ccc2O[C@H]1CN(C)C(=O)Nc1ccccc1`, the cytotoxicity call is reported as “inactive”.
With `COc1ccc(S(=O)(=O)N(C)C[C@@H]2Oc3cc(-c4ccccc4OC)ccc3S(=O)(=O)N([C@@H](C)CO)C[C@@H]2C)cc1` the cytotoxicity call was “inactive”.
`COc1ccc(NC(=O)N(C)C[C@@H]2Oc3c(NC(=O)CCCCCC(=O)Nc4ccccc4N)cccc3C(=O)N([C@@H](C)CO)C[C@H]2C)cc1` was tested, and the cytotoxicity call was “inactive”.
For `CN(C)c1ccc2c(=O)[nH][nH]c(=O)c2c1`, the cytotoxicity call was “inactive”.
In the case of `Cn1cnc(CCNC(=O)C[C@H]2CC[C@@H]3[C@H](COC[C@H](O)CN3C(=O)Nc3ccc(Cl)cc3)O2)c1`, the cytotoxicity call is reported as “active”.
In the case of `CCC(=O)Nc1ccc2c(c1)C(=O)N(C)C[C@@H](OC)[C@@H](C)CN(C(=O)CN1CCOCC1)[C@@H](C)CO2`, the cytotoxicity call is reported as “inactive”.
For `CO/N=C1\C[C@]2(C[C@@H]3C[C@@H](C/C=C(\C)C[C@@H](C)/C=C/C=C4\CO[C@@H]5[C@H](O)C(C)=C[C@@H](C(=O)O3)[C@]45O)O2)O[C@H](/C(C)=C/C(C)C)[C@H]1C`, the cytotoxicity call was “active”.
In the case of `C[C@@H]1O[C@@H](O[C@H]2[C@H](OC(=O)[C@]34CCC(C)(C)C[C@H]3C3=CC[C@H]5[C@@]6(C)CC[C@H](O[C@@H]7O[C@H](CO)[C@@H](O)[C@H](O)[C@H]7O)C(C)(C)[C@@H]6CC[C@@]5(C)[C@]3(C)C[C@H]4O)OC[C@H](O)[C@@H]2O)[C@H](O)[C@H](O[C@@H]2OC[C@H](O)[C@H](O)[C@H]2O)[C@H]1O[C@@H]1OC[C@@H](O)[C@H](O[C@@H]2OC[C@H](O)[C@H](O)[C@H]2O)[C@H]1O`, the cytotoxicity call is reported as “active”.
In the case of `C[C@@H]1CCCCO[C@H](CN(C)S(=O)(=O)c2ccc(Cl)cc2)[C@H](C)CN([C@@H](C)CO)C(=O)c2cc(NC(=O)CCC(F)(F)F)ccc2O1`, the cytotoxicity call is reported as “inactive”.
With `C[C@@H]1CN([C@@H](C)CO)C(=O)c2cc(NC(=O)CCC(F)(F)F)ccc2O[C@@H](C)CCCCO[C@@H]1CN(C)S(=O)(=O)c1ccc(Cl)cc1` the cytotoxicity call was “inactive”.
In the case of `CC(C=CC=C(C)C=CC1=C(C)C(=O)CCC1(C)C)=CC=CC=C(C)C=CC=C(C)C=CC1=C(C)C(=O)CCC1(C)C` [CANTHAXANTHIN (euglenanone) ], the cytotoxicity call is reported as “inactive”.
In the case of `COc1ccc([Si](C)(C)[C@@H]2[C@@H](CC(=O)N3CCC[C@H]3CO)O[C@]3(C(=O)N(Cc4cccc(N5C(=O)c6cccc7cccc5c67)c4)c4ccccc43)[C@H]2C)cc1`, the cytotoxicity call is reported as “inactive”.
With `CN1C=C(C(=O)OCCS(C)(=O)=O)C(C(=O)OCCS(C)(=O)=O)=CC(CCCO)=C[C@@H]1C1CC1` the cytotoxicity call was “inactive”.
In the case of `O=C(C[C@@H]1C[C@@H]2c3cc(NC(=O)c4ccc5c(c4)OCO5)ccc3O[C@@H]2[C@H](CO)O1)NCc1cccnc1`, the cytotoxicity call is reported as “inactive”.
With `S=C(Nc1ccccc1)Nc1ccc2c(c1)oc1ccccc12` the cytotoxicity call was “inactive”.
For `C=CCNC1=C2C[C@H](C)C[C@H](OC)[C@@H](O)[C@H](C)/C=C(\C)[C@H](OC(N)=O)[C@H](OC)/C=C/C=C(\C)C(=O)NC(=CC1=O)C2=O`, the cytotoxicity call was “active”.
In the case of `Cc1ccc(S(=O)(=O)Nc2ccc3c(c2)C(=O)N([C@@H](C)CO)C[C@H](C)[C@@H](CN(C)Cc2ccc(C(F)(F)F)cc2)O3)cc1`, the cytotoxicity call is reported as “inactive”.
With `C[C@@H]1CN([C@H](C)CO)C(=O)c2cc(NS(=O)(=O)c3cccs3)ccc2O[C@@H](C)CCCCO[C@@H]1CN(C)S(=O)(=O)c1ccc(Cl)cc1` the cytotoxicity call was “active”.
`C[C@@H]1CN([C@H](C)CO)C(=O)c2cc(NS(=O)(=O)c3ccc(Cl)cc3)ccc2O[C@@H](C)CCCCO[C@@H]1CN(C)Cc1ccncc1` was tested, and the cytotoxicity call was “inactive”.
For `CC(C)NC(=O)Nc1ccc2c(c1)C(=O)N([C@H](C)CO)C[C@@H](C)[C@@H](CN(C)C(=O)C1CCCCC1)OCCCC[C@H](C)O2`, the cytotoxicity call was “inactive”.
For `COc1ccc(NC(=O)N(C)C[C@@H]2Oc3ccc(NS(=O)(=O)c4c(C)noc4C)cc3C(=O)N([C@H](C)CO)C[C@@H]2C)cc1`, the cytotoxicity call was “inactive”.
`C[C@@H]1CN([C@@H](C)CO)C(=O)Cc2cc(NS(=O)(=O)c3ccc(Cl)cc3)ccc2O[C@@H]1CN(C)Cc1ccc(C(F)(F)F)cc1` was tested, and the cytotoxicity call was “active”.
`COc1ccccc1C#Cc1ccc2c(c1)O[C@@H](CN(C)Cc1cccnc1)[C@H](C)CN([C@@H](C)CO)S2(=O)=O` was tested, and the cytotoxicity call was “inactive”.
For `NC(Cc1cc(I)c(Oc2ccc(O)c(I)c2)c(I)c1)C(=O)[O-].[Na+]` [LIOTHYRONINE (L- isomer) SODIUM ], the cytotoxicity call was “active”.
For `OCCc1ccc(O)c(O[C@H]2O[C@@H](CO)[C@@H](O)[C@@H](O)[C@@H]2O)c1`, the cytotoxicity call was “inactive”.
In the case of `Nc1ncn(C(=O)c2ccccc2)n1`, the cytotoxicity call is reported as “inactive”.
With `C[C@@H]1CN([C@H](C)CO)C(=O)Cc2cc(NC(=O)Nc3ccc(F)cc3)ccc2O[C@H]1CN(C)Cc1ccc(C(=O)Nc2ccccc2N)cc1` the cytotoxicity call was “inactive”.
`COc1ccc(NC(=O)Nc2ccc3c(c2)C(=O)N([C@H](C)CO)C[C@@H](C)[C@@H](CN(C)C(=O)Nc2ccc(C(F)(F)F)cc2)O3)cc1` was tested, and the cytotoxicity call was “inactive”.
`COc1ccc(S(=O)(=O)Nc2ccc3c(c2)C(=O)N([C@@H](C)CO)C[C@H](C)[C@@H](CN(C)Cc2ccc(Cl)c(Cl)c2)OCCCC[C@@H](C)O3)cc1` was tested, and the cytotoxicity call was “active”.
In the case of `COCC#Cc1ccc([C@H]2[C@@H](CO)N3C(=O)CN(C(=O)c4ccncc4)C[C@@H]23)cc1`, the cytotoxicity call is reported as “inactive”.
`Cc1ccccc1NC(=O)CC(C)C` was tested, and the cytotoxicity call was “inactive”.
With `C[C@@H]1O[C@@H](O[C@H]2[C@H](O[C@H]3[C@H](O)[C@@H](O[C@@H]4O[C@H](CO)[C@@H](O)[C@H](O)[C@H]4O)[C@H](O[C@H]4CC[C@]5(C)[C@H]6CC[C@]78OC[C@@]9(CCC(C)(C)C[C@@H]97)[C@H](O)C[C@@]8(C)[C@]6(C)CC[C@H]5C4(C)C)O[C@@H]3C(=O)O)O[C@H](CO)[C@H](O)[C@@H]2O)[C@H](O)[C@H](O)[C@H]1O` the cytotoxicity call was “active”.
`C[C@H]1CN([C@@H](C)CO)C(=O)Cc2cc(NC(=O)Nc3cccc4ccccc34)ccc2O[C@@H]1CN(C)Cc1ccc(C(F)(F)F)cc1` was tested, and the cytotoxicity call was “inactive”.
With `CN1CCN(C(=O)C[C@@H]2C=C[C@@H](NC(=O)Nc3ccccc3F)[C@@H](CO)O2)CC1` the cytotoxicity call was “inactive”.
With `COc1ccc([Si](C)(C)[C@H]2[C@H](CC(=O)N(CCO)Cc3ccccc3)O[C@@]3(C(=O)N(Cc4cccc(N5C(=O)c6cccc7cccc5c67)c4)c4ccccc43)[C@@H]2C)cc1` the cytotoxicity call was “active”.
In the case of `CSc1nc(=O)c(CCO)c(C)[nH]1`, the cytotoxicity call is reported as “inactive”.
In the case of `CC(C)NC(=O)N(C)C[C@H]1Oc2ccc(NC(=O)c3ccncc3)cc2CC(=O)N([C@H](C)CO)C[C@@H]1C`, the cytotoxicity call is reported as “inactive”.
With `CCCNC(=O)N[C@H]1CC[C@H](CC(=O)N2CCN(C)CC2)O[C@H]1CO` the cytotoxicity call was “inactive”.
